# Test results as given in PubChem BioAssay (NCATS).
# Values joined by “and” are separate entries in the source; they are usually repeats but may differ in a detail not shown here. Identical values can stand only once. Results filed as inconclusive are left out. Where a call stands in place of a potency, no number is given. Some compounds were tested as several samples or in several runs, with calls that do not always agree. Active and inactive are the calls of the source. Unless noted, calls follow the shape of the dose curve; as a rule, active = well fitted curve in the direction sought with a large enough effect; inconclusive = small, poorly fitted or top-dose-only effect, or another doubt; inactive = no such curve, though single readings can be large; an effect the other way counts as inactive or inconclusive. Peptide text beside a SMILES is read from it.
# Columns and labels:
# [1] = Cellular Toxicity (caspase-3) N2a (AID 665);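 also: compound exposure lasted 16 h at 37 °C before readout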
# Method in brief: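 Mouse N2a neuroblastoma cells (1500/well) were treated with compounds for 16 h at 37 °C, then caspase-3/7 activity was read by Caspase-Glo luminescence after 1 h at room temperature. Data were normalized to DMSO and 10 uM staurosporine; AC50 from Hill fits.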
# [2] = Cellular Toxicity (caspase-3) NIH 3T3 (AID 666);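 also: caspase signal read after 16 h compound exposure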
# Method in brief: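 Mouse NIH 3T3 fibroblasts (1000 cells/well) were treated with compound for 16 hr at 37°C in complete medium; caspase-3/7 activity was read by Caspase-Glo luminescence. Normalized to DMSO and 100 uM tamoxifen; AC50 from Hill fits.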
# [3] = Cellular Toxicity (caspase-3) Renal Proximal Tubule (AID 667);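 also: cells exposed to compound for 16 hours at 37 °C before detection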
# Method in brief: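 Caspase 3/7 activation measured by luminescent aminoluciferin release in primary rat proximal tubule cells after 16 hr compound exposure at 37 °C. AC50 from Hill-fitted concentration-response, scaled between DMSO and 10 uM staurosporine.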
# [4] = biological target: Cytochrome P450 3A4 (Homo sapiens) (UniProt P08684); experiment: qHTS Assay for Inhibitors and Substrates of Cytochrome P450 3A4 (AID 884); also: nearly all actives have a fitted effect of over 50% in size; also: potency is read from the fitted curve at half-maximal effect
# Method in brief: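 20 nM human CYP3A4 with 25 uM Luciferin-PPXE (at KM) in 200 mM KPO4, preincubated 10 min with compound; NADPH regeneration started a 60 min RT reaction. Luciferin detected by luminescence, normalized to 57 uM ketoconazole as full inhibition.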
# [5] = MultiTox-Fluor Cytotoxicity Assay - LYMP1-001 - Dead Cells (AID 946); also: potency is read from the fitted curve at half-maximal effect
# Method in brief: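 Seed 2500 LYMP1-001 cells/well, incubate 5 hr at 37 C; add compound, 16 hr at 37 C; add MultiTox-Fluor reagent, 60 min RT; read dead-cell fluorescence Ex/Em=485/520. Normalize to DMSO and 15 uM tetraoctylammonium bromide.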
# [6] = MultiTox-Fluor Cytotoxicity Assay - LYMP1-001 - Live Cells (AID 947); also: potency is read from the fitted curve at half-maximal effect
# [7] = biological target: Guanine nucleotide-binding protein G(i) subunit alpha-1 (Homo sapiens) (UniProt P63096); experiment: qHTS Assay for Inhibitors of RGS12 GoLoco Motif Activity (Green Fluorophore) (AID 879);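 also: negative values mean loss of peptide binding seen as reduced polarization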
# Method in brief: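 Fluorescence polarization assay: 50 nM Gαi1 with 10 nM FITC-labeled RGS12 GoLoco peptide in 10 mM Tris pH 7.5, 150 mM NaCl, 0.1 mM GDP, 0.05% NP40, 10 min at room temperature with compound.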
# [8] = biological target: Cytochrome P450 3A4 (Homo sapiens) (UniProt P08684); experiment: qHTS Assay for Activators of Cytochrome P450 3A4 (AID 885); also: nearly all actives have a fitted effect of over 65% in size
# Method in brief: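 Steps: enzyme/substrate mix dispensed; compound added, 10 min RT; NADPH regeneration solution added, 60 min RT; luciferin detection buffer stops reaction; 20 min later luminescence measured.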
# [9] = qHTS Assay for Identification of Small Molecule Antagonists for NFkB Signaling Pathway (AID 895; active = well fitted inhibition curve with a large enough effect in the signal ratio, with a control signal flat, not every such curve was filed as active; the % refers to the signal ratio)
# Method in brief: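 Beta-lactamase reporter read-out (460 and 530 nm emission ratio, 405 nm excitation, 2 hrs substrate loading RT) after 5 hr stimulation with 10 pM TNF alpha in compound-treated NFkB-bla ME-180 cells in low-serum medium.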
# [10] = qHTS Assay for Identification of Small Molecule Agonists for Thrombopoietin (TPO) Signaling Pathway (AID 917); also: potency is read from the fitted curve at half-maximal effect
# Method in brief: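 Reporter: GpIIb promoter–luciferase in murine Ba/F3 expressing human TPO receptor. Pre-starved of IL-3 overnight; compounds with 26 pM TPO, 24 hrs, 37 C/5% CO2; luminescence read.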
# [11] = biological target: Muscarinic acetylcholine receptor M1 (Rattus norvegicus) (UniProt P08482); experiment: qHTS Assay for Antagonists of Acetylcholine Muscarinic M1 Receptor: Kinetic Measurement of Intracellular Calcium Response (AID 943);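 also: Fluo-4 calcium signal as peak divided by basal fluorescence over 4 min; series mostly up to about 35 µM; nearly all actives have a fitted effect of over 75% in size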
# Method in brief: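 CHO cells stably expressing rat M1 were loaded with no-wash Fluo-4 dye for 1 h at 37C, pre-incubated 10 min with compound, then challenged with EC80 carbachol (100 nM final); kinetic calcium read 4 min, peak/basal ratio.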
# [12] = biological target: Cytochrome P450 2C9 (Homo sapiens) (UniProt P11712); experiment: qHTS Assay for Inhibitors and Substrates of Cytochrome P450 2C9 (AID 883); also: nearly all actives have a fitted effect of over 60% in size; also: potency is read from the fitted curve at half-maximal effect
# Method in brief: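 Inhibition of CYP2C9 is scored as loss of luminescence, with 57uM sulphaphenazole defining 100% inhibition. Substrate Luciferin-H is used at 100uM, equal to its KM; enzyme at 10nM in 25mM KPO4, 60 min at 37C with NADPH regeneration.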
# [13] = biological target: Cytochrome P450 2D6 (Homo sapiens) (UniProt P10635); experiment: qHTS Assay for Inhibitors and Substrates of Cytochrome P450 2D6 (AID 891); also: nearly all actives have a fitted effect of over 60% in size; also: potency is read from the fitted curve at half-maximal effect
# Method in brief: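 Human CYP2D6 (5 nM) with 30 uM Luciferin-ME EGE (at Km) in 100 mM KPO4, compound preincubated 10 min, then NADPH regeneration system for 60 min at room temperature. Luciferin read by luminescence; normalized to 1.43 uM quinidine.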
# [14] = biological target: Muscarinic acetylcholine receptor M1 (Rattus norvegicus) (UniProt P08482); experiment: qHTS Assay for Antagonists of Acetylcholine Muscarinic M1 Receptor: Measurement of IP-One Response (AID 944); also: nearly all actives have a fitted effect of over 75% in size
# Method in brief: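 CHO cells expressing rat M1 receptor, recovered overnight, were pre-incubated 10 min with compound, then stimulated 30 min with carbachol at EC80 (200 nM) in LiCl-containing buffer, pH 7.4. IP1 accumulation was read by HTRF (620/665 nm).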
# [15] = biological target: Cytochrome P450 2C19 (Homo sapiens) (UniProt P33261); experiment: qHTS Assay for Inhibitors and Substrates of Cytochrome P450 2C19 (AID 899); also: nearly all actives have a fitted effect of over 60% in size; also: potency is read from the fitted curve at half-maximal effect
# Method in brief: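 5nM enzyme + 10uM Luciferin-H EGE (=KM), 50mM KPO4; cpd pin-transferred, 10 min 37C; NADPH regen, 60 min 37C; stopped w/ luciferin detection reagent, 20 min; luminescence. Normalized to 57uM ketoconazole (AC100).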
# [16] = Confirmation and Secondary Assay for Modulators of Hemoglobin Beta Chain Splicing at IVS2 654 locus (AID 910);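 also: HeLa cells stably carrying EGFP split by mutant beta-globin IVS2-654 intron; per-well total GFP intensity by laser scanning cytometry after 2-day treatment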
# Method in brief: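 Readout: per-well total peak green fluorescence (488 nm ex, 500–520 nm em) from objects 5–250 µm, reflecting correct splicing of an EGFP-654 reporter. Compounds were applied for 2 days at 37 °C to overnight-plated HeLa EGFP-654 cells; controls were DMSO and 500 nM IVS2-654 PNA.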
# [17] = Confirmation and Secondary Assay for Modulators of Hemoglobin Beta Chain Splicing at IVS2 705 locus (AID 930);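 also: HeLa cells stably expressing the EGFP-705 splicing reporter; GFP fluorescence per well restored by corrected splicing of the IVS2-705 intron in EGFP; series mostly up to about 46 µM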
# Method in brief: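 HeLa IVS2-705 EGFP reporter cells, 500/well, compound 2 d at 37C; correct splicing yields fluorescent EGFP. Control: 500 nM antisense PNA. Read-out: total peak GFP intensity.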
# [18] = qHTS Assay for Identification of Small Molecule Agonists for NFkB Signaling Pathway (AID 928; calls by dose curve); conditions: NFkB beta-lactamase reporter cells, blue/green ratio
# Method in brief: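 ME-180 NFkB-bla cells carry a beta-lactamase reporter under an NFkB response element. Compound plus 10 pM TNF alpha (final) was applied for 5 hrs at 37 C. After 2 hrs with LiveBLAzer substrate, 460/530 nm emission was read at 405 nm excitation.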
# Sequence of Cytochrome P450 2D6 (Homo sapiens) (P10635 whole entry, looked up): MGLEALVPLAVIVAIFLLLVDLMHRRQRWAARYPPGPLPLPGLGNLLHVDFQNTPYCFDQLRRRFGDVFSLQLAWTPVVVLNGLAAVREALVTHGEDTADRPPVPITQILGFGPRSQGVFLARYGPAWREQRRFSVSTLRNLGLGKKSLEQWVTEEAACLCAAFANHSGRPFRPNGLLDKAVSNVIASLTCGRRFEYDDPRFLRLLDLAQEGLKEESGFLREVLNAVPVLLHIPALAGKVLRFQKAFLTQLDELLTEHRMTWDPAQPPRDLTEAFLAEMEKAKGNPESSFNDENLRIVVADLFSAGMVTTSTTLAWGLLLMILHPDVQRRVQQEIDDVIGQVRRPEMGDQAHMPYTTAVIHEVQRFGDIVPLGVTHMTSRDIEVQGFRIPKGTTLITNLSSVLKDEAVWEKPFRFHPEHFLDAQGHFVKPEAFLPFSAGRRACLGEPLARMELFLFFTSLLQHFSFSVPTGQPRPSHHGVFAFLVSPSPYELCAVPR
# Sequence of Cytochrome P450 3A4 (Homo sapiens) (P08684 whole entry, looked up): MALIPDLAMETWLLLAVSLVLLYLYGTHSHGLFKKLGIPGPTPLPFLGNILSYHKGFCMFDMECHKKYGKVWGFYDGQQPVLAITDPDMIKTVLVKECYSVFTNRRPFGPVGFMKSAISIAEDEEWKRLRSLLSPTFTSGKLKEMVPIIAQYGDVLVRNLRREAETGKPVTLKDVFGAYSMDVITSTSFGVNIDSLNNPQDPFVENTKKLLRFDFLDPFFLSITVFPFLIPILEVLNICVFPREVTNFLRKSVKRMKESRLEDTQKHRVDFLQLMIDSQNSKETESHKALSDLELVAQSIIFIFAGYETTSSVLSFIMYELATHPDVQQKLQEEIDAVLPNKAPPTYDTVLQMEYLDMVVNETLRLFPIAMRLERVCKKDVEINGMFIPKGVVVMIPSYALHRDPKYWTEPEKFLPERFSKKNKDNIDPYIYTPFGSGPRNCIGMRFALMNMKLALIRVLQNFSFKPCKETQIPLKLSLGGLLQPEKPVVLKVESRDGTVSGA
# Sequence of Muscarinic acetylcholine receptor M1 (Rattus norvegicus) (P08482 whole entry, looked up): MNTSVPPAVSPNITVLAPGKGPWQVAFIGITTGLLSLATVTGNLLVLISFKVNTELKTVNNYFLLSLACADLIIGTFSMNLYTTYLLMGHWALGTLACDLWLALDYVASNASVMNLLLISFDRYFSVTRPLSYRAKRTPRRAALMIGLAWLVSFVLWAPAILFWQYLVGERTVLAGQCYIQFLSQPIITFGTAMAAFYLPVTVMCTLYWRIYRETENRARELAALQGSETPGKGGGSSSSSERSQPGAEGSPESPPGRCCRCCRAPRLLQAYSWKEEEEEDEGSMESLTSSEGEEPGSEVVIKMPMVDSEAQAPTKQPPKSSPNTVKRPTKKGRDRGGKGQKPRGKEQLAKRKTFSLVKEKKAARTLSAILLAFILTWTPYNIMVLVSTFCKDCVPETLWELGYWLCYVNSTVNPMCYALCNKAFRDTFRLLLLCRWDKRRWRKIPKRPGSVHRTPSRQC
# Sequence of Cytochrome P450 2C9 (Homo sapiens) (P11712 whole entry, looked up): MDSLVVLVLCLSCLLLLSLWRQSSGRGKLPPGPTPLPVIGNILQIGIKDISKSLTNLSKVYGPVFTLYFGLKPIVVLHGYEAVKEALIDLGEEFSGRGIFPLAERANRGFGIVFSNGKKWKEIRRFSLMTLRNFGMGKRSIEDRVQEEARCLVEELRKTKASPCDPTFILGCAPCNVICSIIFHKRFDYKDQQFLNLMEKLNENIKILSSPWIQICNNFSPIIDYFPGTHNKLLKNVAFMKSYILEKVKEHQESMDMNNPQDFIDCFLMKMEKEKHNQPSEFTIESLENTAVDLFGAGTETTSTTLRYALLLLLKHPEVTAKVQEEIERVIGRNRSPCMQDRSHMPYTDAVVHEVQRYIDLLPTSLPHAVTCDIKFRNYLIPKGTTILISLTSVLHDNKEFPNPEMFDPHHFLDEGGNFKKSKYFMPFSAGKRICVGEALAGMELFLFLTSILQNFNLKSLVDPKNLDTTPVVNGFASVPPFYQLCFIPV
# Sequence of Cytochrome P450 2C19 (Homo sapiens) (P33261 whole entry, looked up): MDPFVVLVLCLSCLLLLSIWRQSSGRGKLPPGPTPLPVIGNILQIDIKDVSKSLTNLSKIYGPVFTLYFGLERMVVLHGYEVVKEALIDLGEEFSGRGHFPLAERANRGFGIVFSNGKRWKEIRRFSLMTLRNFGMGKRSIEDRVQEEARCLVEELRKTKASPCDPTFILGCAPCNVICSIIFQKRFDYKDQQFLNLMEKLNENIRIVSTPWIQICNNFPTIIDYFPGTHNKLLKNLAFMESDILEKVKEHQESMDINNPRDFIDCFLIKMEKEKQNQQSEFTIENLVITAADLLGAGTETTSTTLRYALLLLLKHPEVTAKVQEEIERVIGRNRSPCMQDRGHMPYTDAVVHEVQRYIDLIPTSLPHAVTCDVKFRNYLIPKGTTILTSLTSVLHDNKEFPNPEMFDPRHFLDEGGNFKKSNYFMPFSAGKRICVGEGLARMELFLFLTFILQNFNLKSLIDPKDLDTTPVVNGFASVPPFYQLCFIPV
# Sequence of Guanine nucleotide-binding protein G(i) subunit alpha-1 (Homo sapiens) (P63096 whole entry, looked up): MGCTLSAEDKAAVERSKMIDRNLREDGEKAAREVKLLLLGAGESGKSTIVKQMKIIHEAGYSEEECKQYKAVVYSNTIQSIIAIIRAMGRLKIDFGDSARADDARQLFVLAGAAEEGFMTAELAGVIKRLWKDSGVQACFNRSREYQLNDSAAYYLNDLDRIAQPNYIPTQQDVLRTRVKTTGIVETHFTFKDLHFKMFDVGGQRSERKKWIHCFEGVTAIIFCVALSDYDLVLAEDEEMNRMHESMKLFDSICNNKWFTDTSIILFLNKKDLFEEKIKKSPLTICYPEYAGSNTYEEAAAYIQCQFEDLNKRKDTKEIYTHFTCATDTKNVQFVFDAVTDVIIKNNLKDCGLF
structure (smiles),measurement,setting,value
COC(=O)[C@H](Cc1ccccc1)NC(=O)[C@@H](N)CC(=O)O (H-Asp-Phe-OMe),outcome,[1],inactive
same,outcome,[2],inactive
same,outcome,[3],inactive
same,Potency,[4],inactive
same,Potency,[5],inactive
same,Potency,[6],inactive
CN(C)c1ccc2nc3ccc(=[N+](C)C)cc-3sc2c1,outcome,[1],inactive
same,outcome,[2],inactive
same,outcome,[3],inactive
same,Potency,[5],10 µM (active)
same,Potency,[6],10 µM (active)
COc1ccccc1N1CCN(CCN(C(=O)C2CCCCC2)c2ccccn2)CC1,outcome,[7],inactive
same,Potency,[4],3.98 µM (active)
same,outcome,[8],inactive
same,Potency,[9],inactive
same,Potency,[10],inactive
same,Potency,[11],inactive
CC1(C)C(=O)N(CCN2CCC(C(=O)c3ccc(F)cc3)CC2)c2ccccc21,outcome,[7],inactive
same,Potency,[12],inactive
same,outcome,[8],inactive
same,Potency,[13],1.26 µM (active)
O=C1NC(=O)C(c2ccccc2[N+](=O)[O-])=C1Nc1ccc(O)c(Cl)c1,outcome,[7],inactive
same,outcome,[8],inactive
same,Potency,[13],inactive
same,Potency,[11],inactive
Cc1cc(O)c2c(c1)C(=O)c1cc(O)cc(O)c1C2=O,outcome,[1],inactive
same,outcome,[3],inactive
same,outcome,[7],inactive
same,Potency,[12],3.98 µM (active)
same,Potency,[13],31.6 µM (active)
same,Potency,[11],inactive
same,Potency,[14],inactive
same,Potency,[5],inactive
CC1(C)NC(=O)N(c2ccc([N+](=O)[O-])c(C(F)(F)F)c2)C1=O,outcome,[7],inactive
same,outcome,[8],inactive
same,Potency,[13],inactive
same,Potency,[15],7.94 µM (active) and 126 nM (active) and 251 nM (active)
same,Potency,[16],inactive
same,Potency,[10],inactive
same,Potency,[17],inactive
COc1c2occc2cc2ccc(=O)oc12,outcome,[1],inactive
same,outcome,[2],inactive
same,outcome,[3],inactive
same,Potency,[16],inactive
same,Potency,[17],inactive
same,Potency,[5],inactive
same,Potency,[6],inactive
Cc1cccc(C#Cc2ccccc2)n1,outcome,[7],inactive
same,Potency,[12],inactive and 10 µM (active)
same,outcome,[8],inactive
same,Potency,[15],inactive and 7.94 µM (active)
same,Potency,[10],1 µM (active)
Cc1nc2n(c(=O)c1CCN1CCC(c3noc4cc(F)ccc34)CC1)CCCC2,outcome,[7],inactive
same,outcome,[12],inactive
same,Potency,[13],7.94 µM (active)
same,Potency,[9],inactive
same,outcome,[15],inactive
same,Potency,[10],inactive
O=c1cc(N2CCOCC2)oc2c(-c3ccccc3)cccc12,outcome,[7],inactive
same,outcome,[8],inactive
same,Potency,[18],7.08 µM (active)
CCCOc1ccc2nc(NC(=O)OC)[nH]c2c1,Potency,[4],inactive
same,Potency,[16],inactive
same,Potency,[17],inactive
O=C(NCCO[N+](=O)[O-])c1cccnc1,Potency,[12],2 µM (active)
same,Potency,[15],3.98 µM (active)
CN(C)CCc1c[nH]c2ccc(Cn3cncn3)cc12,Potency,[4],inactive
same,Potency,[16],inactive
same,Potency,[17],inactive
Cc1cc(=O)oc2cc(O)ccc12,Potency,[12],inactive
Nc1nc(Cl)nc2c1ncn2[C@H]1C[C@H](O)[C@@H](CO)O1,Potency,[4],inactive
same,Potency,[16],inactive
same,Potency,[17],inactive
Cc1ccc(S(=O)(=O)NC(=O)NN2CC3CCCC3C2)cc1 (stereo unspecified),Potency,[4],inactive
same,Potency,[16],inactive
same,Potency,[17],inactive
